According to PubChem BioAssay AID588342 (National Center for Advancing Translational Sciences (NCATS), 2011):
Out of some 360,000 compounds screened, about 25,000 (6.9%) were called active. About 9% were inconclusive and are not listed. The entries come from a sample that favours actives as a whole. Unmarked numbers belong to inactive results. Calls come from the whole dose curve; as a rule, active = well fitted inhibition curve with a large enough effect; inconclusive = small, poorly fitted or top-dose-only effect; inactive = flat fitted curve, though single readings scatter.

Biological target: Luciferin 4-monooxygenase (Photinus pyralis) (UniProt P08659)
Assay: qHTS profiling assay for firefly luciferase inhibitor/activator using purifed enzyme and Km concentrations of substrates (counterscreen for miR-21 project); note: nearly all actives have a fitted effect of over 55% in size;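 for activity change, negative = inhibition: plate controls were vehicle for no effect and reference inhibitor for full effect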
Conditions: purified FLuc, luminescence inhibition; series mostly up to 57.5 µM; activity change, negative = inhibition: at the top concentration
Procedure, shortened: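 Biochemical qHTS of compounds, final roughly 60 µM downward over six points, against 10 nM purified firefly luciferase using Km concentrations of substrates (10 uM D-luciferin, 10 uM ATP) in Tris acetate pH 7.5 buffer; luminescence output.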
Potency is the fitted concentration of half-maximal effect.

Sequence of Luciferin 4-monooxygenase (Photinus pyralis) (P08659 whole entry, looked up): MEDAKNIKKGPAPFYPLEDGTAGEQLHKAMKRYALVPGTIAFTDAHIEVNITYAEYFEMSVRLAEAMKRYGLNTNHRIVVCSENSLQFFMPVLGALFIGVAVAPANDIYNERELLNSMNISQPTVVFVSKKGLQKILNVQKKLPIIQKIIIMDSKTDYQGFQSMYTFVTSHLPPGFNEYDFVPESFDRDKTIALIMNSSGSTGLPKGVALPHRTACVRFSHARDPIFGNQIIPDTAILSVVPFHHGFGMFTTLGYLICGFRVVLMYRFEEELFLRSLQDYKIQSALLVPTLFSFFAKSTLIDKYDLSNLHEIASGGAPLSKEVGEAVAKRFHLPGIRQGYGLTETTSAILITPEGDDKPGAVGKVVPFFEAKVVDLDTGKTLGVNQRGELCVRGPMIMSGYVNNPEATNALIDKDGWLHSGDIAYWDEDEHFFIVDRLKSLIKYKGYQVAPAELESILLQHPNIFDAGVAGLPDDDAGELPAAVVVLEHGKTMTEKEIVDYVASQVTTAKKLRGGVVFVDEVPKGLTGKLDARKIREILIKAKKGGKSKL

Row | Structure (SMILES) | activity change, negative = inhibition [%] | Potency
1 | CC(=O)c1ccc(N2Cc3ccccc3C2)cc1 | – | 10.7 µM (active)
2 | O=S(=O)(NCCc1nnc2ccc(SCc3ccc(Cl)cc3Cl)nn12)c1ccccc1 | -3.8 | –
3 | O=C(/C=C/c1ccccc1)c1ccccc1O | – | 3.38 µM (active)
4 | O=C(CSc1ncnc2c1cnn2CCc1ccccc1)Nc1ccc(F)cc1 | 4.06 | –
5 | O=C(Nc1ccccc1)c1ccc2c(c1)OCCCO2 | – | 1.2 µM (active)
6 | COCc1nnc(NC(=O)CS(=O)(=O)Cc2ccccc2)s1 | 0.467 | –
7 | Cc1ccc(NC(=O)Cn2nnc3sc4c(c3c2=O)CCC(C)C4)cc1 (stereo unspecified) | -7.12 | –
8 | O=C(NCC(c1ccco1)S(=O)(=O)c1cccs1)c1ccc(F)cc1 (stereo unspecified) | -1.13 | –
9 | Cc1ccccc1NC(=O)Cn1c(=O)n(Cc2ccco2)c(=O)c2ccc(C(=O)NC3CCCC3)cc21 | -0.556 | –
10 | Cc1ccc(NC(=O)CCC(=O)c2ccc(Br)cc2)cc1 | -2.06 | –
11 | O=C(Nc1ccccc1Br)c1cc(CN2CCCC2)on1 | -18.8 | –
12 | COc1ccc(Cl)cc1NC(=O)CN(C)C(=O)c1ccc2n[nH]nc2c1 | 4.74 | –
13 | COc1ccc(-c2cc(C(F)(F)F)n3nc(-c4ccccc4)cc3n2)cc1OC | -0.561 | –
14 | O=C1/C(=C/c2ccc(F)cc2)SC(=S)N1NS(=O)(=O)c1ccccc1 | -13.4 | –
15 | O=C(CNC(=O)OCc1ccccc1)NC1CCCCNC1=O (stereo unspecified) | -1.31 | –
16 | C/C=N/NC(=O)CCCC(=O)N/N=C/C | -3.72 | –
17 | Cc1cccc(-n2c(C)cc(/C=N\NC(=O)c3cccs3)c2C)c1 | – | 1.2 µM (active)
18 | CCOC(=O)c1c(C)[nH]c(C(=O)NCCN2CCOCC2)c1C | -1.59 | –
19 | Cc1ccccc1NC(=O)CN1C(=O)C(C)(C)c2ccccc21 | -0.294 | –
20 | CC(NC(=O)c1ccc(S(=O)(=O)Nc2ccccc2)cc1)c1ccc(S(N)(=O)=O)cc1 (stereo unspecified) | 0.247 | –
21 | O=C(Nc1ccc(OC(F)(F)F)cc1)c1cc2c(=O)n3ccccc3nc2s1 | 1.26 | –
22 | COc1ccc(NS(=O)(=O)c2ccc(C)c(C(=O)NNC(=O)c3csc(N4CCOCC4)n3)c2)cc1 | -19.7 | –
23 | CCN(c1ccc(Cl)cc1)S(=O)(=O)c1nnc(NC(=O)c2ccco2)s1 | -0.0682 | –
24 | Cc1ccc(N2C(=O)C3N=NN(CC(=O)N4N=C(c5cccc6ccccc56)CC4c4ccccc4)C3C2=O)cc1 (stereo unspecified) | -0.523 | –
25 | COc1ccc([C@H]2CC(=O)C=C(c3ccc(CO)cc3)C2)cc1 | -1.03 | –
26 | O=c1c2c(ncn1Cc1ccccc1)nc1n2CCC1 | 3.35 | –

Row | Structure (SMILES) | activity change, negative = inhibition [%] | Potency
27 | Cc1ccc(S(=O)(=O)N(C)C)cc1NC(=O)c1ccc(-n2cncn2)c([N+](=O)[O-])c1 | -3.04 | –
28 | Cc1occc1-c1nnc(SCC(=O)NC2CCCCC2)o1 | 0.886 | –
29 | O=C(c1cccc(S(=O)(=O)Nc2ccccc2Cl)c1)N1CCN(C(=O)c2ccco2)CC1 | -4.73 | –
30 | COc1ccc(C(=O)Nc2nc(-c3ccc(OC)cc3)c(-c3ccc([N+](=O)[O-])cc3)s2)cc1 | 0.4 | –
31 | COc1ccc(/C=C2\SC(=S)N(CC(=O)NNC(=O)c3ccncc3)C2=O)cc1 | – | 5.36 µM (active)
32 | O=C(Nc1ccncc1)c1ccc(Cl)c([N+](=O)[O-])c1 | -2.44 | –
33 | CCOc1ccc2nc(N3CCC(C(=O)Nc4cc(C)ccc4C)CC3)sc2c1 | -11.9 | –
34 | O=C(NCCc1csc(-c2ccc(C(F)(F)F)cc2)n1)C(=O)Nc1ccc(F)c(Cl)c1 | 0.42 | –
35 | O=C(Nc1ccc(NC(=O)c2ccco2)c(Cl)c1)c1cccc([N+](=O)[O-])c1 | 1.09 | –
36 | O=C(Nc1cccnc1)c1cc([N+](=O)[O-])ccc1Cl | -0.936 | –
37 | COc1cc(OC)c(OC)cc1/C=C/c1nc2cc3ccccc3cc2c(=O)n1-c1ccc(F)c(Cl)c1 | -1.28 | –
38 | O=C(O)C(c1ccccc1)N1C(=O)/C(=C\c2ccc(-c3cccc(Cl)c3)o2)SC1=S (stereo unspecified) | 2.28 | –
39 | Cn1c(=O)n(C)c2cc(C(=O)Nc3ccc(Br)cc3)ccc21 | – | 15.1 µM (active)
40 | CCCN(CC(=O)NC(=O)NC1CCCCC1)CC(=O)Nc1cc(Cl)ccc1Cl | -0.397 | –
41 | Cc1ccc(NC(=O)c2cccs2)cc1S(=O)(=O)N(C)C | – | 15.1 µM (active)
42 | COc1cc(C)c(C)cc1S(=O)(=O)N1CCCc2ccccc21 | 5.54 | –
43 | COc1ccc(-c2ccc(=O)n(CC(=O)Nc3ccc(Br)cc3F)n2)cc1 | 2.74 | –
44 | CC1=Nc2cc(C(=O)N3CCC(C)CC3)ccc2Sc2ccc(Cl)cc21 | 2.21 | –
45 | Cc1ccc(NC(=O)CSc2nc3ccccc3c3nc(CCn4cncc4C)nn23)cc1F | 3.74 | –
46 | CC(C)(C)c1ccc(S(=O)(=O)N2CCN(C(=O)c3cc(-c4ccc(Br)cc4)n[nH]3)CC2)cc1 | 0.458 | –
47 | Cc1cc(C(=O)COC(=O)CCCN2C(=O)c3ccccc3C2=O)c(C)n1C | – | 23.9 µM (active)
48 | C/C(=N\O)C1(C)N(O)C(C)(C)C(c2ccc(Br)cc2)=[N+]1[O-] (stereo unspecified) | -3.47 | –
49 | Cc1ccc(Cl)cc1NC(=O)CSc1nccn1C | -1.57 | –
50 | CN(Cc1ccccc1)CC(O)COc1ccc(CNCc2cc3ccccc3s2)cc1 (stereo unspecified) | -0.152 | –
51 | Cc1cccc(NC(=O)C2CCCN2S(=O)(=O)c2cccc3nsnc23)c1C (stereo unspecified) | -1.86 | –
